How the values were obtained:
Experiment in all cases: PBM binding z-score (relative to random genomic background probes); higher = stronger binding; sequences stand for … in GC…GCGATTGACAGCGTAGAATGAAGG
[1] = test system: FXR:RXRa (NR concentration 270 nM, RXRa partner concentration 90 nM)
Summary of the method: (§1)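 On custom Agilent 4×180K arrays, double-stranded probes with 34-nt variable regions carried direct-repeat seeds, single-nucleotide variants, half-site ablations or random human genomic background. Ligand-free nuclear receptor dimers were applied for 1 h, and binding was read with antibodies against each partner (one per run). Binding z-scores come from regression-normalized fluorescence, with the random background probes as reference.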

[2] = test system: LXRa:RXRa (NR concentration 270 nM, RXRa partner concentration 90 nM)
Summary of the method: as §1

[3] = test system: LXRa homodimer (NR concentration 270 nM)
Summary of the method: as §1

[4] = test system: LXRb:RXRa (NR concentration 270 nM, RXRa partner concentration 90 nM)
Summary of the method: as §1

[5] = test system: LXRb homodimer (NR concentration 270 nM)
Summary of the method: as §1

[6] = test system: PPARa:RXRa (NR concentration 270 nM, RXRa partner concentration 90 nM)
Summary of the method: as §1

[7] = test system: PPARg:RXRa (NR concentration 180 nM, RXRa partner concentration 90 nM)
Summary of the method: as §1

[8] = test system: PPARg:RXRa 270nM:90nM, anti-RXR (NR concentration 270 nM, RXRa partner concentration 90 nM)
Summary of the method: as §1

[9] = test system: PPARg:RXRa 30nM:10nM, anti-RXR (NR concentration 30 nM, RXRa partner concentration 10 nM)
Summary of the method: as §1

[10] = test system: PPARg:RXRa 90nM:30nM, anti-RXR (NR concentration 90 nM, RXRa partner concentration 30 nM)
Summary of the method: as §1

[11] = test system: PPARg:RXRa DBDmut IVT, anti-RXR (DBD mutation: RXRa K156A/R161A, NR concentration 270 nM, RXRa partner concentration 90 nM)
Summary of the method: as §1

[12] = test system: PPARg:RXRa IVT, anti-PPARg (NR concentration 270 nM, RXRa partner concentration 90 nM)
Summary of the method: as §1

[13] = test system: PPARg DBDmut:RXRa IVT, anti-PPARg (DBD mutation: PPARg1 K132A/R137A, NR concentration 270 nM, RXRa partner concentration 90 nM)
Summary of the method: as §1

[14] = test system: PPARg DBDmut IVT, anti-PPARg (DBD mutation: PPARg1 K132A/R137A, NR concentration 270 nM)
Summary of the method: as §1

[15] = test system: PPARg homodimer (NR concentration 180 nM)
Summary of the method: as §1

[16] = test system: PXR:RXRa (NR concentration 270 nM, RXRa partner concentration 90 nM)
Summary of the method: as §1

[17] = test system: PXR homodimer (NR concentration 270 nM)
Summary of the method: as §1

[18] = test system: RARa:RXR (NR concentration 270 nM, RXRa partner concentration 90 nM)
Summary of the method: as §1

[19] = test system: RARa homodimer (NR concentration 270 nM)
Summary of the method: as §1

[20] = test system: RARb:RXRa (NR concentration 270 nM, RXRa partner concentration 90 nM)
Summary of the method: as §1

CCAGACAGGTGAGCAGGTAACTCAGCCTCGATTA
PBM binding z-score [1]: -0.268 | PBM binding z-score [2]: 0.0871 | PBM binding z-score [3]: -0.134 | PBM binding z-score [4]: 0.00402 | PBM binding z-score [5]: -0.328 | PBM binding z-score [6]: 0.272 | PBM binding z-score [7]: 0.174 | PBM binding z-score [8]: -0.00169 | PBM binding z-score [9]: -0.644 | PBM binding z-score [10]: -0.464 | PBM binding z-score [11]: 1.15 | PBM binding z-score [12]: 0.619 | PBM binding z-score [13]: -0.93 | PBM binding z-score [14]: -1.41 | PBM binding z-score [15]: 0.319 | PBM binding z-score [16]: -0.31 | PBM binding z-score [17]: 0.22 | PBM binding z-score [18]: -0.516 | PBM binding z-score [19]: 0.0182 | PBM binding z-score [20]: 0.568

TAGCCTAGGTCATACGGGCCAGTATAGTGTCGGC
PBM binding z-score [1]: 4.14 | PBM binding z-score [2]: 3.21 | PBM binding z-score [3]: 0.859 | PBM binding z-score [4]: 1.8 | PBM binding z-score [5]: -0.00996 | PBM binding z-score [6]: 3.5 | PBM binding z-score [7]: 2.18 | PBM binding z-score [8]: 2.57 | PBM binding z-score [9]: 0.318 | PBM binding z-score [10]: 1.54 | PBM binding z-score [11]: 1.67 | PBM binding z-score [12]: 2.89 | PBM binding z-score [13]: -0.195 | PBM binding z-score [14]: -0.639 | PBM binding z-score [15]: 0.811 | PBM binding z-score [16]: 1.66 | PBM binding z-score [17]: -0.13 | PBM binding z-score [18]: 2.4 | PBM binding z-score [19]: 0.0154 | PBM binding z-score [20]: 3.56

CCGACTGGGGCAAGGATACCATAACGCACAGCCA
PBM binding z-score [1]: -0.419 | PBM binding z-score [2]: -0.243 | PBM binding z-score [3]: -0.0407 | PBM binding z-score [4]: -0.588 | PBM binding z-score [5]: -1.01 | PBM binding z-score [6]: 0.158 | PBM binding z-score [7]: 1.6 | PBM binding z-score [8]: 1.16 | PBM binding z-score [9]: -0.149 | PBM binding z-score [10]: 0.515 | PBM binding z-score [11]: 2.53 | PBM binding z-score [12]: 2.44 | PBM binding z-score [13]: -1.12 | PBM binding z-score [14]: -0.391 | PBM binding z-score [15]: 0.238 | PBM binding z-score [16]: -0.678 | PBM binding z-score [17]: -0.593 | PBM binding z-score [18]: -0.387 | PBM binding z-score [19]: 0.23 | PBM binding z-score [20]: 0.558

CGTCCTAGGTCATAGGAGGTCAGTGAAGACAGAT
PBM binding z-score [1]: 5.53 | PBM binding z-score [2]: 6.34 | PBM binding z-score [3]: 3.87 | PBM binding z-score [4]: 5.18 | PBM binding z-score [5]: 0.0467 | PBM binding z-score [6]: 4.91 | PBM binding z-score [7]: 3.72 | PBM binding z-score [8]: 4.05 | PBM binding z-score [9]: 1.4 | PBM binding z-score [10]: 3.09 | PBM binding z-score [11]: 3.43 | PBM binding z-score [12]: 4.34 | PBM binding z-score [13]: -0.339 | PBM binding z-score [14]: -0.4 | PBM binding z-score [15]: 2.53 | PBM binding z-score [16]: 6.01 | PBM binding z-score [17]: 1.28 | PBM binding z-score [18]: 4.21 | PBM binding z-score [19]: 1.08 | PBM binding z-score [20]: 4.6

ATCGAAAGGTCGTGGGGTGAGTATACAGAAAGGC
PBM binding z-score [1]: 6.2 | PBM binding z-score [2]: 4.88 | PBM binding z-score [3]: 0.955 | PBM binding z-score [4]: 4.76 | PBM binding z-score [5]: 2.35 | PBM binding z-score [6]: 5.78 | PBM binding z-score [7]: 5.25 | PBM binding z-score [8]: 5.38 | PBM binding z-score [9]: 2.16 | PBM binding z-score [10]: 3.9 | PBM binding z-score [11]: 1.35 | PBM binding z-score [12]: 2.93 | PBM binding z-score [13]: 1.62 | PBM binding z-score [14]: 1.78 | PBM binding z-score [15]: 2.39 | PBM binding z-score [16]: 4.24 | PBM binding z-score [17]: 1.2 | PBM binding z-score [18]: 4.98 | PBM binding z-score [19]: 2.03 | PBM binding z-score [20]: 4.47

TAGCCTAGGTCAGTTCGGGCCAGTATACGCTATA
PBM binding z-score [1]: 1.39 | PBM binding z-score [2]: 0.745 | PBM binding z-score [3]: -0.272 | PBM binding z-score [4]: 0.551 | PBM binding z-score [5]: -0.0472 | PBM binding z-score [6]: 1.22 | PBM binding z-score [7]: 0.33 | PBM binding z-score [8]: 0.647 | PBM binding z-score [9]: -0.293 | PBM binding z-score [10]: 0.114 | PBM binding z-score [11]: 0.449 | PBM binding z-score [12]: 1.21 | PBM binding z-score [13]: -0.878 | PBM binding z-score [14]: -1.14 | PBM binding z-score [15]: -0.282 | PBM binding z-score [16]: 1.53 | PBM binding z-score [17]: -0.352 | PBM binding z-score [18]: 0.927 | PBM binding z-score [19]: -0.951 | PBM binding z-score [20]: 2.92

TCGTGTAGATCAAAGGTTAAGAAAGCCGAAGCCT
PBM binding z-score [1]: 1.91 | PBM binding z-score [2]: 1.98 | PBM binding z-score [3]: 0.381 | PBM binding z-score [4]: 1.83 | PBM binding z-score [5]: 0.049 | PBM binding z-score [6]: 3.91 | PBM binding z-score [7]: 5.73 | PBM binding z-score [8]: 6.47 | PBM binding z-score [9]: 5.88 | PBM binding z-score [10]: 6.62 | PBM binding z-score [11]: 0.876 | PBM binding z-score [12]: 2.22 | PBM binding z-score [13]: -0.315 | PBM binding z-score [14]: -0.277 | PBM binding z-score [15]: 1.21 | PBM binding z-score [16]: 1.9 | PBM binding z-score [17]: -0.215 | PBM binding z-score [18]: 2.68 | PBM binding z-score [19]: 0.495 | PBM binding z-score [20]: 1.86

CCTCCTGGGCCACGAAAGGTCATTGATTCAGTGA
PBM binding z-score [1]: 3.25 | PBM binding z-score [2]: 5.1 | PBM binding z-score [3]: 4.52 | PBM binding z-score [4]: 4.15 | PBM binding z-score [5]: -0.0448 | PBM binding z-score [6]: 4.14 | PBM binding z-score [7]: 1.39 | PBM binding z-score [8]: 2.94 | PBM binding z-score [9]: 0.283 | PBM binding z-score [10]: 2.02 | PBM binding z-score [11]: 0.578 | PBM binding z-score [12]: 2.2 | PBM binding z-score [13]: -0.811 | PBM binding z-score [14]: -1.6 | PBM binding z-score [15]: 1.96 | PBM binding z-score [16]: 5.33 | PBM binding z-score [17]: 0.829 | PBM binding z-score [18]: 4.92 | PBM binding z-score [19]: 0.516 | PBM binding z-score [20]: 3.97

— the supplement of paper PMC6555819
